Inconclusive results are not listed. Active and inactive are the calls of the source. Calls come from the whole dose curve; as a rule, active = well fitted curve in the direction sought with a large enough effect; inconclusive = small, poorly fitted or top-dose-only effect, or another doubt; inactive = no such curve, though single readings can be large; an effect the other way counts as inactive or inconclusive.

A short description of test [1]: qHTS of pediatric cancer cell lines to identify multiple opportunities for drug repurposing: Primary screen for BT-37 cells (AID 1347094). Note: potency is the fitted concentration of half-maximal effect. In a few lines:
(§1)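 Plated cells (500-1,000 per well, growth media) were allowed to settle for 5 hours, treated with compound dilutions for 48 hours, then lysed with CellTiter-Glo for 15 min at room temperature before luminescence reading.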
(In general: Quantitative high-throughput screening tests each substance at several concentrations.)

Test [2] can be described thus: qHTS of pediatric cancer cell lines to identify multiple opportunities for drug repurposing: Primary screen for Saos-2 cells (AID 1347097). Note: nearly all actives have a fitted effect of over 40% in size. Note: potency is the fitted concentration of half-maximal effect. Summed up: as §1
The nature of test [3]: qHTS of pediatric cancer cell lines to identify multiple opportunities for drug repurposing: Primary screen for NB1643 cells (AID 1347099). Note: nearly all actives have a fitted effect of over 50% in size. Note: potency is the fitted concentration of half-maximal effect. In a few lines: as §1
Test [4] is described as follows: qHTS of pediatric cancer cell lines to identify multiple opportunities for drug repurposing: Primary screen for LAN-5 cells (AID 1347100). Note: potency is the fitted concentration of half-maximal effect. In a few lines: (§2)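 Viability after 48 h compound treatment at 37C, 500-1,000 cells/well, read as ATP luminescence with CellTiter-Glo. Primary screens used 11-point (MIPE, 0.78 nM-46 µM) or 8-point (NPC, 0.59 nM-46 µM) final concentrations; follow-up screens used 11-point dilutions.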

Test [5] in a line: qHTS of pediatric cancer cell lines to identify multiple opportunities for drug repurposing: Primary screen for BT-12 cells (AID 1347101). Note: nearly all actives have a fitted effect of over 25% in size. Note: potency is the fitted concentration of half-maximal effect. Summed up:
(§3)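 Cells (500-1,000/well) rested 5 h, then received compounds for 48 h; metabolically active cells were measured by CellTiter-Glo luminescence. Final concentrations spanned up to 46 µM (MIPE, 11-point) or 0.59 nM-46 µM (NPC, 8-point) in primary screens, 11-point in follow-ups.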

A short description of test [6]: qHTS of pediatric cancer cell lines to identify multiple opportunities for drug repurposing: Primary screen for Rh18 cells (AID 1347102). Note: nearly all actives have a fitted effect of over 65% in size. Note: potency is the fitted concentration of half-maximal effect. Summed up: as §2
Test [7] can be described thus: qHTS of pediatric cancer cell lines to identify multiple opportunities for drug repurposing: Primary screen for OHS-50 cells (AID 1347103). Note: nearly all actives have a fitted effect of over 40% in size. Note: potency is the fitted concentration of half-maximal effect. In a few lines: as §3
Test [8] in a line: qHTS of pediatric cancer cell lines to identify multiple opportunities for drug repurposing: Primary screen for RD cells (AID 1347104). Note: nearly all actives have a fitted effect of over 55% in size. Note: potency is the fitted concentration of half-maximal effect. In a few lines: as §1
Test [9] is described as follows: qHTS of pediatric cancer cell lines to identify multiple opportunities for drug repurposing: Primary screen for MG 63 (6-TG R) cells (AID 1347105). Note: nearly all actives have a fitted effect of over 50% in size. Note: potency is the fitted concentration of half-maximal effect. Summed up:
as §1

Test [10] can be described thus: qHTS of pediatric cancer cell lines to identify multiple opportunities for drug repurposing: Primary screen for control Hh wild type fibroblast cells (AID 1347106).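 Note: series mostly up to about 46 µM; a drop in luminescence marks cytotoxicity and a rise apparent proliferation; nearly all actives have a fitted effect of over 55% in size.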 Summed up: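 Cells (500-1,000/well) in growth media were settled 5 h at 37 degrees C, then given compounds for 48 h. Viability was read as CellTiter-Glo luminescence. Primary runs used MIPE at 11 points (0.78 nM-46 µM) and NPC at 8 points (0.59 nM-46 µM); follow-ups used 11 points.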

Test [11] can be described thus: qHTS of pediatric cancer cell lines to identify multiple opportunities for drug repurposing: Primary screen for SK-N-SH cells (AID 1347098). Note: nearly all actives have a fitted effect of over 65% in size. Note: potency is the fitted concentration of half-maximal effect. Summed up: as §3
Test [12] in a line: qHTS of pediatric cancer cell lines to identify multiple opportunities for drug repurposing: Primary screen for Rh30 cells (AID 1347107). Note: series mostly up to about 46 µM; nearly all actives have a fitted effect of over 75% in size. In a few lines: as §2
The nature of test [13]: qHTS of pediatric cancer cell lines to identify multiple opportunities for drug repurposing: Primary screen for Rh41 cells (AID 1347108).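 Note: series mostly up to about 46 µM; luminescence drop marks cytotoxic hits; nearly all actives have a fitted effect of over 70% in size.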 In a few lines:
as §1

The nature of test [14]: qHTS of pediatric cancer cell lines to identify multiple opportunities for drug repurposing: Primary screen for NB-EBc1 cells (AID 1347095). Summed up:
as §1

A short description of test [15]: qHTS of pediatric cancer cell lines to identify multiple opportunities for drug repurposing: Primary screen for U-2 OS cells (AID 1347096). Note: nearly all actives have a fitted effect of over 50% in size. In a few lines:
as §2

Test [16] in a line: qHTS of pediatric cancer cell lines to identify multiple opportunities for drug repurposing: Primary screen for SK-N-MC cells (AID 1347093). Note: potency is the fitted concentration of half-maximal effect. In a few lines: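 Metabolically active cells were quantified by ATP-dependent luminescence (CellTiter-Glo, 15 min at room temperature) following 48 h treatment. Cells had been plated at 500-1,000 per well and settled for 5 h beforehand.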

Test [17] can be described thus: qHTS of pediatric cancer cell lines to identify multiple opportunities for drug repurposing: Confirmatory screen for NB1643 cells (AID 1347109). Note: potency is the fitted concentration of half-maximal effect; nearly all actives have a fitted effect of over 45% in size. Summed up:
as §2

Test [18] is described as follows: qHTS of pediatric cancer cell lines to identify multiple opportunities for drug repurposing: Confirmatory screen for A673 cells (AID 1347110). Note: potency is the fitted concentration of half-maximal effect; nearly all actives have a fitted effect of over 65% in size. In a few lines: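 A673 cells at 500-1,000 cells/well were dosed 5 h after plating, in dilution series up to 46 uM final; primary runs used 8 or 11 points and confirmatory runs used 11 points. Viability was read by CellTiter-Glo luminescence after 48 h, against DMSO and 2.3 uM bortezomib controls.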

Test [19] can be described thus: qHTS of pediatric cancer cell lines to identify multiple opportunities for drug repurposing: Confirmatory screen for SK-N-MC cells (AID 1347111).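 Note: potency is the fitted concentration of half-maximal effect; cells exposed to compound for 48 h before the readout; nearly all actives have a fitted effect of over 70% in size.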 In a few lines:
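SK-N-MC cells at 500-1,000 cells/well in growth media were pre-incubated 5 h, then exposed to compounds at 11-point dilutions for 48 h at 37 degrees C, 5% CO2. Viability was read as CellTiter-Glo luminescence.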

On to `OCCNC1CCCc2c1[nH]c1ccc(-c3ccccc3)cc21` (centres undefined), for which the Potency in test [1] was 24.3 µM (active); in [2], 18.7 µM (active); in test [4], 26.4 µM (active); in test [5], 30.6 µM (active); in test [6], 20.9 µM (active); in test [7], 24.3 µM (active). Besides, the Potency in test [8] is 33.2 µM (active). In addition, the Potency entry in [3], in test [9] and in test [10] was “inactive” each time.

For `O=C(Nc1ccc(Oc2ccnc3[nH]ccc23)c(F)c1)c1cccn(-c2ccc(F)cc2)c1=O`, the Potency result in [1], in test [11], in test [3], in test [4], in [5] and in [6] was “inactive” throughout. In addition, the Potency result in [8], in test [9], in test [10], in test [12] and in test [13] was “inactive” each time. In addition, the Potency in test [2] was 20.9 µM (active).

Regarding `C[C@@H]1C(=O)O[C@H]2CC34[C@H]5C[C@@H](C(C)(C)C)C36[C@H](OC(=O)[C@@H]6O)O[C@@]4(C(=O)O5)[C@]21O` (some centres undefined), the Potency result in test [14], in test [6], in [7], in test [8], in test [9] and in [10] was “inactive” in each case. Further, the Potency entry in test [12] and in test [13] was “inactive” throughout. Also, the Potency in test [4] is 13.2 µM (active).

Regarding `O=C(O)CCCCC(CCSCc1ccccc1)SCc1ccccc1` (centres undefined), the Potency result in test [1], in test [14], in test [15], in [5] and in [10] was “inactive” throughout. For the same molecule, the Potency in test [3] is 10.5 µM (active); in test [8] it was 33.2 µM (active).

Consider `Cc1coc2c1C(=O)C(=O)c1c-2ccc2c(C)cccc12`, for which the Potency entry in [16], in test [11], in test [3], in test [4], in [7] and in test [9] was “inactive” throughout. The Potency entry in test [10], in test [12] and in test [13] was “inactive” throughout.

In the case of `CC(C)(O)CC[C@@H](O)[C@](C)(O)[C@H]1CC[C@@]2(O)C3=CC(=O)[C@@H]4C[C@@H](O)[C@@H](O)C[C@]4(C)[C@@H]3CC[C@]12C`, the Potency result in [1], in test [14], in test [15], in test [2], in [4] and in test [5] was “inactive” in each case. Also, the Potency result in test [6], in test [7], in [9], in [10], in test [12] and in test [13] was “inactive” in each case.

Regarding `COc1cc(C)c(C=CC(C)=CC=CC(C)=CC(=O)O)c(C)c1C`, the Potency entry in [14], in test [15], in test [2], in test [11], in test [3] and in [6] was “inactive” each time. Besides, the Potency entry in test [8], in test [10] and in test [12] was “inactive” in each case. Further, the Potency in test [7] was 1.72 µM (active).

For `O=C(C[C@@H]1CC=CCCC(=O)O[C@H](c2ccccc2)CNC1=O)NCc1ccc(Cl)cc1`, the Potency result in test [1], in test [14], in [2], in test [11], in test [3] and in test [4] was “inactive” each time. The Potency entry in test [5], in [6], in test [7], in test [10], in [12] and in test [13] was “inactive” in each case.

For the molecule `Cc1ccc(O)c(C(CCN(C(C)C)C(C)C)c2ccccc2)c1` (centres undefined), the Potency result in test [14], in [15], in test [2], in test [11], in test [3] and in test [4] was “inactive” each time. Also, the Potency entry in [5], in test [6], in test [8], in [9], in [10] and in test [12] was “inactive” each time.

Regarding `c1ccc2c(Oc3nc(Nc4ccc(N5CCOCC5)cc4)c4ncn(C5CCCCC5)c4n3)cccc2c1`, the Potency result in [1], in test [15], in [2], in test [11], in test [3] and in test [4] was “inactive” each time. Besides, the Potency entry in test [6], in test [8], in test [10], in [12] and in test [13] was “inactive” each time.

Consider `C[C@H](NC(=O)[C@@H](O)c1cc(F)cc(F)c1)C(=O)N[C@@H]1C(=O)N(C)c2ccccc2-c2ccccc21`, for which the Potency result in test [1], in [4], in test [5], in test [6] and in test [10] was “inactive” throughout.

Take `C[N+](C)([O-])CCNc1ccc(NCC[N+](C)(C)[O-])c2c1C(=O)c1c(O)ccc(O)c1C2=O`: the Potency entry in test [1], in test [15], in test [2], in [6], in test [7] and in [9] was “inactive” in each case. Further, in test [10], the Potency result was “inactive”.

As for `COC(=O)C1C2CC3c4[nH]c5cc(OC)ccc5c4CCN3CC2CC(OC(=O)c2cc(OC)c(OC)c(OC)c2)C1OC` (centres undefined), the Potency is 3.72 µM (active) in [16]; 18.7 µM (active) in test [2]; 27.3 µM (active) in [7]; 5.22 µM (active) in [17]; 3.29 µM (active) in test [18]; 0.369 µM (active) in [19]. Further, the Potency result in test [4], in test [9], in test [10] and in test [12] was “inactive” throughout.

On to `CC(O)(C#Cc1ccc2c(c1)N(c1nc(N)ncc1Cl)CC2)c1nccs1` (centres undefined), for which the Potency result in test [14], in test [15], in [10], in test [12] and in [13] was “inactive” throughout. Further, the Potency in test [11] is 21.5 µM (active); in [3] it was 16.6 µM (active); in test [7] it was 24.3 µM (active); in [8], 18.7 µM (active); in test [9], 9.35 µM (active).

Take `CON=C(C(=O)N[C@@H]1C(=O)N2C(C(=O)O)=C(Cn3ccc(=N)n3CCO)CS[C@H]12)c1csc(N)n1`: the Potency entry in test [1], in [14], in test [15], in test [2], in test [4] and in test [5] was “inactive” each time. In addition, the Potency entry in test [6], in [8], in test [9], in test [10], in test [12] and in test [13] was “inactive” throughout.

`CON=C(C(=O)N[C@@H]1C(=O)N2C(C(=O)O)=C(CSC(=O)c3ccco3)CS[C@H]12)c1csc(N)n1`: the Potency entry in test [14], in test [15], in test [2], in [4], in test [5] and in test [6] was “inactive” in each case. The Potency entry in test [8], in test [9], in test [10], in [12] and in [13] was “inactive” each time. Besides, in test [11], the Potency was 13.6 µM (active).

For `CCCCCCCN(CC)CCCC(O)c1ccc(NS(C)(=O)=O)cc1` (centres undefined), the Potency entry in test [16], in test [15], in [11], in [3], in test [5] and in test [6] was “inactive” each time. In addition, the Potency entry in test [8], in test [9], in test [10], in [12] and in test [13] was “inactive” each time.

Regarding `CC(=O)O[C@@]12CO[C@H]1C[C@H](O)[C@@]1(C)C(=O)[C@H](O)C3=C(C)[C@@H](OC(=O)C(O)[C@@H](NC(=O)OC(C)(C)C)c4ccccc4)C[C@@](O)([C@@H](OC(=O)c4ccccc4)[C@@H]21)C3(C)C` (some centres undefined), the Potency in test [16] was 0.001 µM (active); in test [7], 0.001 µM (active); in [18] it was 0.0052 µM (active); in test [19], 0.0066 µM (active). Moreover, the Potency entry in test [15], in [11], in [9] and in [10] was “inactive” each time.

The record behind these values is PubChem BioAssay (NCATS).
